Measured values reported in PubChem BioAssay (NCI).
Compounds without any hit were thinned out: in the full panel of roughly 83,000, 20% have a hit.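 Results are percent growth after 48 hours of single-concentration exposure. 100 means growth as in untreated cells, lower positive values show inhibition; negative values down to -100 show cell death.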 Activity calls are given as the source filed them. Rule for the calls: active = growth percent below 10; inactive = the rest.

Key:
Experiment in all cases: NCI-60 one-dose screen, 48 h (100 = growth as untreated, 0 = no growth, -100 = all killed)
Details in all cases: 10 µM unless noted
[1] = test system: SK-MEL-2 melanoma
[2] = test system: EKVX NSCLC
[3] = test system: SN12C renal
[4] = test system: UO-31 renal
[5] = test system: TK-10 renal
[6] = test system: ACHN renal
[7] = test system: CAKI-1 renal
[8] = test system: A498 renal
[9] = test system: CCRF-CEM leukemia
[10] = test system: MOLT-4 leukemia

Measured: growth

C=CCn1c(C)nc2cc(Nc3nc(Nc4ccc5nc(C)n(CC=C)c5c4)nc4ccccc34)ccc21
inactive: [1] 121% | [2] 97.1% | [3] 96.5% | [4] 89.3% | [5] 130% | [6] 104% | [7] 101% | [8] 125% | [9] 94.8% | [10] 101%

CCOC(=O)C(Nc1ccccc1)C(=O)OCC
inactive: [1] 108% | [2] 108% | [3] 99.3% | [4] 74.8% | [5] 107% | [6] 99.3% | [7] 105% | [8] 126% | [9] 111% | [10] 83%

O=C(/C=C/c1cc([N+](=O)[O-])ccc1Cl)c1ccccc1
inactive: [1] 107% | [2] 84.6% | [3] 80.8% | [4] 70.8% | [5] 112% | [6] 91.2% | [7] 73.2% | [8] 86% | [9] 68.7% | [10] 78%

C#CC[C@@H]1C[C@]2(C)[C@H]3CC[C@@H]4[C@H]5C(C(=C)C)CC[C@]5(C(=O)NCCCCCCCCN)CC[C@@]4(C)[C@]3(C)CC[C@H]2C(C)(C)[C@H]1OC(C)=O (stereo not given in full)
active: [9] -8.23% | [10] 5.47%
inactive: [1] 112% | [2] 103% | [3] 96.3% | [4] 75.5% | [5] 96.5% | [6] 111% | [7] 69.9% | [8] 95.6%

COc1cccc(/C=N/N=C(N)N)c1
inactive: [1] 107% | [2] 102% | [3] 95.2% | [4] 82.6% | [5] 113% | [6] 100% | [7] 104% | [8] 78% | [9] 108% | [10] 115%

CCCCCCCCCC1=NC(C)(C)CN1C(C)(C)CO
inactive: [1] 124% | [2] 90.8% | [3] 83.6% | [4] 56.8% | [5] 97.7% | [6] 93.6% | [7] 75% | [8] 93% | [9] 82.4% | [10] 15.9%

COc1ccc(/C=c2\c(=O)n(-c3ccccc3)c3nn4c(=O)c(=O)[nH]nc4n23)cc1
inactive: [1] 109% | [2] 104% | [3] 108% | [4] 83% | [5] 133% | [6] 114% | [7] 90.4% | [8] 118% | [9] 106% | [10] 110%

CCOC(=O)c1ccc(N(CCC(=O)O)C(C)=O)cc1
inactive: [1] 105% | [2] 130% | [3] 107% | [4] 79% | [5] 105% | [6] 112% | [7] 101% | [8] 104% | [9] 98.3% | [10] 104%

CCOCC(O)(c1ccc(Cl)cc1)c1ccc(Cl)cc1
inactive: [1] 102% | [2] 94.1% | [3] 105% | [4] 91.3% | [5] 110% | [6] 98.7% | [7] 88.2% | [8] 112% | [9] 96.1% | [10] 88.7%

COc1cc2nccc(Oc3ccc(NC(=O)C4(C(=O)Nc5c(F)cc(F)cc5F)CC4)cc3)c2cc1Oc1ccc(N)cn1
active: [8] -6.52%
inactive: [1] 81.5% | [2] 45.2% | [3] 30.6% | [4] 45.3% | [5] 84.5% | [6] 50.9% | [7] 65.6% | [9] 70.9% | [10] 38.5%

O=C1Cc2c([nH]c3ccc([N+](=O)[O-])cc23)-c2ccccc2N1
active: [1] -21.5% | [4] 4.74% | [8] -5.07% | [9] 1.61% | [10] 2.18%
inactive: [2] 17.1% | [3] 44.1% | [5] 12% | [6] 11.5% | [7] 16.4%

FC1(F)CCN(Cc2c[nH]c3cc(Cl)ccc23)C[C@H]1CCc1ccccc1
inactive: [1] 76.6% | [2] 63% | [3] 54.3% | [4] 42% | [5] 61.6% | [6] 62.5% | [7] 62.1% | [8] 82% | [9] 45.9% | [10] 26.7%

Nc1ccc(N(O)/C=C2\C=CC=CC2=O)cc1N
inactive: [1] 108% | [2] 96.4% | [3] 101% | [4] 62.5% | [5] 133% | [6] 76.3% | [7] 100% | [8] 88.9% | [9] 57.6% | [10] 73%

CN1CCN(Cc2ccc(NC(=O)c3cccc(C#Cc4cnc(N)c5ncccc45)c3F)cc2C(F)(F)F)CC1
active: [1] -1.16% | [4] -96.6% | [6] -77.2% | [8] -15.1% | [9] 7.7% | [10] 1.77%
inactive: [2] 66.8% | [3] 44.5% | [5] 56.2% | [7] 33.6%

CCC(C)C1NC(=O)c2nc(oc2-c2ccccc2)-c2csc(n2)-c2csc(n2)-c2nc(oc2C)-c2coc(n2)CNC(=O)C(C(C)CC)NC1=O (stereo not given)
active: [1] -80.1% | [2] -71.3% | [3] -65.3% | [4] -90.1% | [5] -86.7% | [6] -91.3% | [7] -95.2% | [8] -85.3% | [9] -66.4% | [10] -66.2%

CCCCCCCCCCC(C(O)c1ccccc1)N1CCCCC1 (stereo not given)
inactive: [1] 53.8% | [2] 33.5% | [3] 43.2% | [5] 76.8% | [6] 42.1% | [8] 75.1%
active: [4] -1.17% | [7] -21.1% | [9] 0.764% | [10] 6.36%

CSC(=S)N/N=C(\C)c1ccccn1
inactive: [1] 21.7% | [3] 24.2% | [5] 41.7% | [6] 14.8%
active: [2] 4.31% | [4] -0.858% | [7] -9.67% | [8] -3.97% | [9] 7.65% | [10] 0.153%

CC[C@H](Nc1nc(C)nc(N)c1C#N)c1nc2cccc(NCc3ccc(C(=O)NO)cc3)c2c(=O)n1-c1ccccc1
active: [3] 7.89% | [4] -12.5% | [5] 2% | [6] 2.03% | [7] -11.1% | [8] -27.1% | [9] 6.17% | [10] 2.8%
inactive: [1] 67.2% | [2] 12.7%

O=c1[nH]c2ccccc2n2cc3cccnc3c12
inactive: [1] 105% | [2] 86.4% | [3] 51.2% | [4] 67.8% | [5] 83.7% | [6] 49.1% | [7] 68.1% | [8] 51.2% | [9] 74.5% | [10] 48.4%

CCNC(=S)N(Cc1ccccc1)Cc1ccccc1
inactive: [1] 98.6% | [2] 93.1% | [3] 103% | [4] 74.6% | [5] 106% | [6] 96.3% | [7] 93.5% | [8] 116% | [9] 132% | [10] 82.4%

CCN(C(=O)Nc1cccc2ccccc12)c1ccccc1
inactive: [1] 108% | [2] 95.9% | [3] 103% | [4] 73% | [5] 108% | [6] 99.5% | [7] 99.9% | [8] 90.2% | [9] 109% | [10] 72.6%

CCCCCCCCCCCC1=NC(C)(C)CN1C(C)(C)CO
inactive: [1] 49.4% | [2] 64.6% | [3] 59.8% | [4] 46.7% | [5] 70.3% | [6] 56.7% | [7] 63.2% | [8] 90.1% | [9] 26.6% | [10] 74%

Cc1c(-c2ccc(-c3ccccc3F)cc2)nc2ccc(F)cc2c1C(=O)O
inactive: [1] 101% | [2] 55% | [3] 47.6% | [4] 35.8% | [5] 56% | [6] 36.5% | [7] 25.9% | [8] 80.9% | [9] 27.9%
active: [10] 2.49%

C/C=C(\C)C(C(=O)NC1CCCCC1)N(C(=O)C1CCc2cc(F)ccc2O1)c1ccc([N+](=O)[O-])cc1 (stereo not given)
inactive: [1] 99.6% | [2] 84.2% | [3] 93.4% | [4] 69.1% | [5] 89.9% | [6] 89.7% | [7] 80.2% | [8] 90.3% | [9] 97.3% | [10] 76.4%

CCc1oc2ccccc2c1C(=O)c1cc(I)c(O)c(I)c1
active: [1] 1.14%
inactive: [2] 84.5% | [3] 46.4% | [4] 80% | [5] 87.7% | [6] 72.9% | [7] 45.9% | [8] 98.2% | [9] 66.2% | [10] 32.5%

OC(c1cc2c(Cl)cc(Cl)cc2c2cc(C(F)(F)F)ccc12)C1CCCCN1 (stereo not given)
active: [1] -65.3% | [2] -51.8% | [3] -79.1% | [4] -87.6% | [5] -87.7% | [6] -78.6% | [7] -62.5% | [8] 0.166% | [9] -54.7% | [10] -62.6%

COc1ccc(Br)c2ccccc12
inactive: [1] 113% | [2] 94% | [3] 112% | [4] 70.3% | [5] 118% | [6] 102% | [7] 95.3% | [8] 135% | [9] 103% | [10] 91.6%
